Measurements as given in PubChem BioAssay (NCI).
About 83,000 compounds went through this panel and 20% of them were active in at least one assay; those are over-represented in the sample as a whole.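 For each line, cells grew in 96-well plates with the test compound present at a single concentration for 48 hours.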 Values without a mark were called inactive. Activity calls are given as the source filed them. Rule for the calls: active = growth percent below 10; inactive = the rest.

Assays:
Experiment in all cases: NCI-60 one-dose screen, 48 h (100 = growth as untreated, 0 = no growth, -100 = all killed)
Settings in all cases: 10 µM
[1] = tested on: SR leukemia
[2] = tested on: RPMI-8226 leukemia
[3] = tested on: OVCAR-8 ovarian
[4] = tested on: OVCAR-5 ovarian
[5] = tested on: OVCAR-4 ovarian
[6] = tested on: SK-OV-3 ovarian
[7] = tested on: IGROV1 ovarian
[8] = tested on: OVCAR-3 ovarian
[9] = tested on: HS 578T breast
[10] = tested on: NCI/ADR-RES ovarian

`COC1=CC(=O)c2nc(Cl)ccc2C1=O` was tested, and the growth [1] was 5.55% (active), the growth [2] was 3.41% (active) and the growth [3] was 7.95% (active). For the same compound, the growth [4] was 11.6%, the growth [5] was -97% (active) and the growth [6] was 89.4%. The growth [7] was 20.4%, the growth [8] was -2.3% (active) and the growth [9] was 74.7%. For the same compound, the growth [10] was 5.5% (active).
Work on `C#CC(C(C)C)N(CCO)CCCC` (stereo not given) yielded a growth [1] of 101%, a growth [2] of 101% and a growth [3] of 105%. The growth [4] was 92.4%, the growth [5] was 101% and the growth [6] was 106%. It also gave a growth [7] of 115%, a growth [8] of 111% and a growth [9] of 102%. For the same compound, the growth [10] was 110%.
Compound `O=C(O)CSCSCC(=O)O` has a growth [1] of 97.1%, a growth [2] of 97.3% and a growth [3] of 101%. The growth [4] was 101%, the growth [5] was 99.6% and the growth [6] was 93.6%. It also gave a growth [7] of 107%, a growth [8] of 104% and a growth [9] of 114%. It also gave a growth [10] of 109%.
In the case of `CC1C(=O)c2ccccc2CC1C(=O)O` (stereo not given), the growth [1] is reported as 95.8%, the growth [2] is reported as 110% and the growth [3] is reported as 97%. It also gave a growth [4] of 103%, a growth [5] of 108% and a growth [6] of 108%. The growth [7] was 100%, the growth [8] was 129% and the growth [9] was 119%. The growth [10] was 102%.
`COc1ncnc2c1cnn2C` gave a growth [1] of 82.6%, a growth [2] of 107% and a growth [3] of 103%. It also gave a growth [4] of 103%, a growth [5] of 117% and a growth [6] of 104%. The growth [7] was 110%, the growth [8] was 109% and the growth [9] was 114%. It also gave a growth [10] of 104%.
`CCCCCCCCCCCCCCCCC1CC(=O)OC1=O` (stereo not given) was tested, and the growth [1] was 99.3%, the growth [2] was 108% and the growth [3] was 101%. For the same compound, the growth [4] was 102%, the growth [5] was 108% and the growth [6] was 106%. For the same compound, the growth [7] was 124%, the growth [8] was 119% and the growth [9] was 106%. It also gave a growth [10] of 113%.
`O=S(=O)(O)c1cc(O)c2c(N=Cc3ccccc3O)c(S(=O)(=O)O)ccc2c1` gave a growth [1] of 95.1%, a growth [2] of 97.5% and a growth [3] of 105%. The growth [4] was 103%, the growth [5] was 109% and the growth [6] was 103%. It also gave a growth [7] of 88.4%, a growth [8] of 105% and a growth [9] of 103%. It also gave a growth [10] of 104%.
Compound `CSC(=N\N=C\c1ccc(N(C)C)cc1)/N=C/N(C)C` has a growth [1] of 99%, a growth [2] of 92.3% and a growth [3] of 102%. For the same compound, the growth [4] was 95.5%, the growth [5] was 107% and the growth [6] was 106%. The growth [7] was 105%, the growth [8] was 112% and the growth [9] was 90.1%. For the same compound, the growth [10] was 119%.
With `NNc1ccccc1C(=O)O` the growth [1] was 112%, the growth [2] was 112% and the growth [3] was 110%. For the same compound, the growth [4] was 88.9%, the growth [5] was 111% and the growth [6] was 115%. It also gave a growth [7] of 118%, a growth [8] of 119% and a growth [9] of 108%. It also gave a growth [10] of 107%.
`CC(CC(=O)c1ccccc1)c1ccccc1` (stereo not given) was tested, and the growth [1] was 101%, the growth [2] was 104% and the growth [3] was 102%. The growth [4] was 113%, the growth [5] was 109% and the growth [6] was 127%. It also gave a growth [7] of 101%, a growth [8] of 116% and a growth [9] of 118%. For the same compound, the growth [10] was 118%.
`CCCCCCCO` showed a growth [1] of 91.5%, a growth [2] of 102% and a growth [3] of 99.7%. The growth [4] was 87.5%, the growth [5] was 97.9% and the growth [6] was 106%. It also gave a growth [7] of 115%, a growth [8] of 115% and a growth [9] of 102%. The growth [10] was 107%.
Work on `CC(=O)c1ccc(N=C(C#N)C2=C(O)c3ccccc3C2=O)cc1` yielded a growth [1] of 91.1%, a growth [2] of 117% and a growth [3] of 103%. For the same compound, the growth [4] was 119%, the growth [5] was 108% and the growth [6] was 95%. It also gave a growth [7] of 115%, a growth [8] of 112% and a growth [9] of 107%. For the same compound, the growth [10] was 105%.
`C#Cc1cccc(NC(=O)c2ccc(Cl)cc2Cl)c1` was tested, and the growth [1] was 115%, the growth [2] was 78.1% and the growth [3] was 105%. It also gave a growth [4] of 110%, a growth [5] of 95.5% and a growth [6] of 95.5%. The growth [7] was 115%, the growth [8] was 109% and the growth [9] was 108%. For the same compound, the growth [10] was 104%.
With `Cc1cc(O)ccc1O` the growth [1] was 104%, the growth [2] was 59.5% and the growth [3] was 104%. The growth [4] was 116%, the growth [5] was 98.5% and the growth [6] was 112%. For the same compound, the growth [7] was 114%, the growth [8] was 110% and the growth [9] was 103%. For the same compound, the growth [10] was 96.5%.
For `CC(=O)NCc1cc(C)c(C)cc1C`, the growth [1] was 97.6%, the growth [2] was 88.1% and the growth [3] was 104%. It also gave a growth [4] of 95.5%, a growth [5] of 106% and a growth [6] of 97.6%. For the same compound, the growth [7] was 104%, the growth [8] was 101% and the growth [9] was 108%. The growth [10] was 105%.
Work on `Cc1ccc(C(=O)c2ccccc2)c(C)c1` yielded a growth [1] of 127%, a growth [2] of 98% and a growth [3] of 109%. The growth [4] was 95.3%, the growth [5] was 103% and the growth [6] was 99.2%. It also gave a growth [7] of 101%, a growth [8] of 112% and a growth [9] of 113%. For the same compound, the growth [10] was 99.7%.
With `CCOC(=O)C(O)C(O)C(=O)OCC` (stereo not given) the growth [1] was 104%, the growth [2] was 110% and the growth [3] was 105%. For the same compound, the growth [4] was 100%, the growth [5] was 110% and the growth [6] was 108%. The growth [7] was 115%, the growth [8] was 107% and the growth [9] was 103%. The growth [10] was 108%.
With `COc1cc2nn(-c3ccccc3N)nc2cc1OC` the growth [1] was 111%, the growth [2] was 100% and the growth [3] was 97.1%. The growth [4] was 99.6%, the growth [5] was 97.7% and the growth [6] was 102%. It also gave a growth [7] of 89%, a growth [8] of 112% and a growth [9] of 92.6%. It also gave a growth [10] of 97.9%.
`O=C1C=C(Nc2ccc([N+](=O)[O-])cc2)c2ccccc2C1=O` was tested, and the growth [1] was 23.9%, the growth [2] was 18% and the growth [3] was 35.1%. The growth [4] was 86.9%, the growth [5] was 45.3% and the growth [6] was 62.3%. For the same compound, the growth [7] was 60.8%, the growth [8] was 7.94% (active) and the growth [9] was 47.5%. It also gave a growth [10] of 32.5%.
In the case of `CCCCCCCCOC(=O)c1ccccn1`, the growth [1] is reported as 125%, the growth [2] is reported as 101% and the growth [3] is reported as 103%. For the same compound, the growth [4] was 95%, the growth [5] was 104% and the growth [6] was 95.2%. For the same compound, the growth [7] was 103%, the growth [8] was 110% and the growth [9] was 106%. For the same compound, the growth [10] was 98.8%.
`O=C1c2ccccc2C(=O)N1OCc1ccccc1` showed a growth [1] of 93.4%, a growth [2] of 102% and a growth [3] of 105%. For the same compound, the growth [4] was 97.2%, the growth [5] was 105% and the growth [6] was 99.2%. For the same compound, the growth [7] was 94.4%, the growth [8] was 105% and the growth [9] was 113%. It also gave a growth [10] of 116%.
In the case of `C/C(=C\c1ccc([N+](=O)[O-])cc1)C(=O)O`, the growth [1] is reported as 96.3%, the growth [2] is reported as 95.8% and the growth [3] is reported as 99.2%. The growth [4] was 104%, the growth [5] was 99.2% and the growth [6] was 104%. For the same compound, the growth [7] was 110%, the growth [8] was 110% and the growth [9] was 101%. The growth [10] was 109%.
In the case of `Cc1cc2nc(CO)[nH]c2cc1C`, the growth [1] is reported as 122%, the growth [2] is reported as 87.9% and the growth [3] is reported as 101%. It also gave a growth [4] of 100%, a growth [5] of 103% and a growth [6] of 108%. It also gave a growth [7] of 108%, a growth [8] of 105% and a growth [9] of 151%. For the same compound, the growth [10] was 107%.
Work on `CCC(C)(C)C1CCC(O)CC1` (stereo not given) yielded a growth [1] of 102%, a growth [2] of 101% and a growth [3] of 102%. The growth [4] was 92.5%, the growth [5] was 107% and the growth [6] was 103%. For the same compound, the growth [7] was 107%, the growth [8] was 104% and the growth [9] was 101%. For the same compound, the growth [10] was 96.7%.
Compound `COc1cc(/C=C(\C#N)C(=O)c2ccccc2)ccc1OCc1ccccc1` has a growth [1] of 109%, a growth [2] of 107% and a growth [3] of 108%. For the same compound, the growth [4] was 103%, the growth [5] was 106% and the growth [6] was 107%. The growth [7] was 91.1%, the growth [8] was 101% and the growth [9] was 97.5%. It also gave a growth [10] of 98.4%.
`CC1OC(Oc2c(-c3ccc(O)c(O)c3)oc3cc(O)cc(O)c3c2=O)C(O)C(O)C1O` (stereo not given) gave a growth [1] of 106%, a growth [2] of 105% and a growth [3] of 106%. The growth [4] was 108%, the growth [5] was 105% and the growth [6] was 108%. For the same compound, the growth [7] was 107%, the growth [8] was 103% and the growth [9] was 105%. For the same compound, the growth [10] was 111%.
`C[N+](C)(C)C(=O)c1ccccc1` showed a growth [1] of 102%, a growth [2] of 111% and a growth [3] of 113%. The growth [4] was 98.7%, the growth [5] was 115% and the growth [6] was 104%. For the same compound, the growth [7] was 115%, the growth [8] was 113% and the growth [9] was 118%. For the same compound, the growth [10] was 113%.
With `COc1cc([C@@H]2c3cc4c(cc3[C@H](O)[C@H]3COC(=O)[C@H]23)OCO4)cc(OC)c1OC` the growth [1] was -1.68% (active), the growth [2] was 29.7% and the growth [3] was 12.9%. It also gave a growth [4] of 40%, a growth [5] of 26.9% and a growth [6] of 24.4%. For the same compound, the growth [7] was 31.6%, the growth [8] was -42.8% (active) and the growth [9] was 26.9%. The growth [10] was 4.7% (active).
In the case of `Cc1cc(N2CCC(N3CCCC3)CC2)nc(/N=C(\N)Nc2ccc(Cl)c(Cl)c2)n1`, the growth [1] is reported as -54.3% (active), the growth [2] is reported as -36.7% (active) and the growth [3] is reported as -9.16% (active). The growth [4] was 19%, the growth [5] was -13.2% (active) and the growth [6] was 88.3%. For the same compound, the growth [7] was 12.3%, the growth [8] was 69.7% and the growth [9] was -25.8% (active). The growth [10] was 30.3%.
`CC12CC3CC1C(C(=O)O2)C3C(=O)O` (stereo not given) was tested, and the growth [1] was 93.1%, the growth [2] was 108% and the growth [3] was 104%. It also gave a growth [4] of 97.8%, a growth [5] of 111% and a growth [6] of 95.6%. It also gave a growth [7] of 114%, a growth [8] of 101% and a growth [9] of 108%. It also gave a growth [10] of 97.5%.
